Results from PubChem BioAssay (NCATS).
Inconclusive results are not listed. The source made the active and inactive calls. Calls come from the whole dose curve; as a rule, active = well fitted cell-killing curve with a large enough effect; inconclusive = small, poorly fitted or top-dose-only effect, or effect the other way; inactive = flat fitted curve, though single readings scatter. Where a SMILES comes first, the peptide text is derived from it. [ ]: non-standard residue; d: D form. ξ: configuration not given here. ξPhe(βξ-Me) = CC(c1ccccc1)C(N)C(=O)O; GABA = NCCCC(=O)O

The molecules below were run on Tov112D (assay: Primary qHTS to identify gynecologic anti-cancer compounds using libraries of approved drugs and bioactive compounds (AID 1345084; note: nearly all actives have a fitted effect of over 55% in size)). Details: Gynecologic cancer cell panel viability, ATPlite luminescence, 48 h; series mostly up to 57.5 µM; activity change, negative = cytotoxicity: at the top concentration.
In short: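 Cells, 1,000 per well, were allowed to settle for 16 h at 37 C before compound addition. Five concentrations were tested for 48 h, and viability was read by ATPlite luminescence after 15 min at room temperature.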
% is set by controls: 0 for no effect and ±100 for the full control effect.

| SMILES | activity change, negative = cytotoxicity |
| --- | --- |
| CC(C)C(=O)O[C@@H]1[C@@H](O)[C@@H](O[C@H]2O[C@H](CO)[C@@H](O)[C@H](O)[C@H]2O)O[C@H](CO)[C@H]1O | -0.183% [at 25.3 µM] (inactive) |
| C=C(C(=O)O)[C@@H]1CC=C2CCC[C@H](C)[C@@]2(C)C1 | 1.11% (inactive) |
| CC1(C)CC[C@]2(C(=O)O)CC[C@]3(C)C(=CCC4[C@@]5(C)CCC(O[C@@H]6OC[C@H](O)[C@H](O)[C@H]6O[C@@H]6O[C@H](CO)[C@@H](O)[C@H](O)[C@H]6O)[C@@](C)(CO)C5CC[C@]43C)[C@@H]2C1 (some centres not stated) | 5.65% [at 25.3 µM] (inactive) |
| CNc1nc(Nc2cnn([C@H]3CCN(C4COC4)C[C@@H]3F)c2Cl)ncc1C(F)(F)F | 1.81% (inactive) |
| CCCCNC(=O)[C@@H]1Cc2ccccc2N1C(=O)[C@@H](N)CC | 26.8% (inactive) |
| Cc1coc2c1CC1OC1(C)CCC1OC1(C)C2 (configuration not stated) | 6.4% (inactive) |
| COC(=O)C1C(CC(C)=O)C=CC(O)C12Oc1cc(C)cc(O)c1C2=O (configuration not stated) | -5.38% [at 38.5 µM] (inactive) |
| CCOC(=O)[C@H]1O[C@@H]1C(=O)N[C@@H](CC(C)C)C(=O)NCCC(C)C | 10.9% (inactive) |
| C=C1CCC2C(C)(C)C(O)CCC2(C)C1CCC(C)CCOC(=O)CCC(=O)O (configuration not stated) | 6.26% [at 25.3 µM] (inactive) |
| CC1CCC2(C(=O)OC3OC(CO)C(O)C(O)C3O)CCC3(C(=O)O)C(=CCC4C5(C)CCC(OC6OC(C)C(O)C(O)C6O)C(C)(C)C5CCC43C)C2C1C (configuration not stated) | 4.59% [at 25.3 µM] (inactive) |
| COC1CC(=O)C23C(=O)NC(CC(C)C)C2C(C)C(C)=CC3/C=C(\C)CCC1O (configuration not stated) | 5.7% [at 25.3 µM] (inactive) |
| C[C@@H]1O[C@@H](O[C@H]2[C@H](OC(=O)[C@]34CCC(C)(C)C[C@H]3C3=CCC5[C@@]6(C)C[C@H](O)[C@H](O[C@@H]7O[C@H](CO[C@@H]8OC[C@H](O)[C@H](O)[C@H]8O)[C@@H](O)[C@H](O)[C@H]7O)C(C)(C)C6CC[C@@]5(C)[C@]3(C)C[C@H]4O)OC[C@@H](O)[C@@H]2O)[C@H](O)[C@H](O[C@@H]2OC[C@](O)(CO)[C@H]2O)[C@H]1O[C@@H]1OC[C@H](O)[C@H](O[C@@H]2OC[C@@H](O)[C@H](O)[C@H]2O)[C@H]1O (some centres not stated) | 5.07% [at 6.55 µM] (inactive) |
| COc1cc(C)c(C(=O)O[C@H]2[C@@H](O)[C@H](n3ccc(=O)[nH]c3=O)O[C@@H]2CO)c(OC)c1 | 2% [at 25.3 µM] (inactive) |
| CC(C)CC1NC(=O)C(C(C)c2ccccc2)NC(=O)C(C(C)C)NC(=O)C(C)NC(=O)CCCNC(=O)C(Cc2c[nH]c3ccccc23)NC(=O)C(C)NC1=O (stereo not drawn) (cyclo([GABA]AV[ξPhe(βξ-Me)]LAW); configuration not given here) | -1.31% [at 25.3 µM] (inactive) |
| CC(C)Nc1cc(-c2c[nH]c(C(=O)N[C@H](CO)c3cccc(Cl)c3)c2)c(Cl)cn1 | -15.8% (inactive) |
| COc1cc(N2CCC(O)CC2)ccc1Nc1cc(Nc2ccccc2S(=O)(=O)C(C)C)c2cc[nH]c2n1 | 8.88% [at 38.5 µM] (inactive) |
| O=C(O)C[C@@H](NC(=O)c1cc(-c2ccc(-c3ccncc3)cc2)cs1)c1ccccc1 | -12.7% (inactive) |
| OC[C@H]1O[C@@H](n2cnc3c2NC=NC[C@H]3O)C[C@@H]1O | -1.64% (inactive) |
| CC1(C)C[C@H]2C3=CCC4[C@@]5(C)CC[C@H](O[C@H]6O[C@H](C(=O)O)[C@@H](O)[C@H](O)[C@H]6O[C@H]6O[C@H](CO)[C@@H](O)[C@H](O)[C@H]6O[C@@H]6O[C@H](CO)[C@@H](O)[C@H](O)[C@H]6O)[C@](C)(CO)C5CC[C@@]4(C)[C@]3(C)CC[C@@]2(C)[C@H](O[C@@H]2OC[C@H](O)[C@H](OC3O[C@H](CO)[C@@H](O)[C@H](O)[C@H]3O)[C@H]2O)[C@@H]1O (some centres not stated) | -3.08% [at 6.55 µM] (inactive) |
| C[C@@H]1O[C@@H](O[C@H]2[C@H](OC(=O)[C@]34CCC(C)(C)C[C@H]3C3=CCC5[C@@]6(C)C[C@H](O)[C@H](O[C@@H]7O[C@H](CO)[C@@H](O[C@@H]8O[C@H](CO)[C@@H](O)[C@H](O)[C@H]8O)[C@H](O)[C@H]7O)[C@@](C)(CO)C6[C@H](O)C[C@@]5(C)[C@]3(C)C[C@H]4O)OC[C@H](O)[C@@H]2O)[C@H](O)[C@H](O)[C@H]1O[C@@H]1OC[C@@H](O)[C@H](O[C@@H]2OC[C@](O)(CO)[C@H]2O)[C@H]1O (some centres not stated) | 2.65% [at 6.55 µM] (inactive) |
| C[C@@H]1O[C@@H](OC[C@H]2O[C@@H](OCC3CCC4CC3C4(C)C)[C@H](O)[C@@H](O)[C@@H]2O)[C@H](O)[C@H](O)[C@H]1O (some centres not stated) | 4.78% [at 25.3 µM] (inactive) |
| CC(C)=CCC/C(C)=C/CC/C(C)=C/CC[C@]1(C)CCc2cc(O)cc(C)c2O1 | -3.59% [at 25.3 µM] (inactive) |
